Records with an inconclusive call do not appear. Calls of active or inactive are those of the source. How the source made its calls: active means hit-call score of the fitted dose curve at least 0.9, where 1 is the maximum; inconclusive means response in the unintended direction; inactive means score below 0.9.

The values below come from PubChem BioAssay (EPA / NIEHS).

A short description of the test: ATG_XTT_Cytotoxicity: Cytotoxicity Assessment in the Attagene TRANS-FACTORIAL HepG2 Assay (AID 2283584). The method, boiled down:
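Transfect HepG2 with GAL4-UAS reporter units, dose compound, incubate 24 h, then measure viable cell number by XTT. Fit concentration response against DMSO baseline.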
For `N#Cc1ccc(O)cc1`, the compound was classed as inactive.
Then `CC(C)CBr`, with “inactive”; and `Cn1[nH]nnc1=S`, with “inactive”; and `CC(=O)CCc1ccc2c(c1)OCO2`, with “inactive”.
Then `CCOP(=S)(S)OCC`, with “inactive”; and `Cc1ccc2c(c1N)C(=O)c1ccccc1C2=O`, with “inactive”.
Take `O=c1[nH]c2ccccc2c(=O)o1`: the compound was called inactive.
Then `O=[N+]([O-])c1cc(Cl)ccc1Cl`, with “inactive”.
As to `Clc1ccc(Oc2ccccc2)cc1`, the compound was classed as inactive.
Take `Cc1c([N+](=O)[O-])cc2c(c1[N+](=O)[O-])C(C)(C)CC2(C)C`: the compound was called inactive.
Then `CC1(C)CN=C(NN=C(/C=C/c2ccc(C(F)(F)F)cc2)/C=C/c2ccc(C(F)(F)F)cc2)NC1`, with “inactive”.
Consider `CCOP(=S)(OCC)SCS(=O)(=O)CC`, for which the compound was classed as inactive.
Then `FC(F)(F)c1ccc(Cl)cc1`, with “inactive”.
Then `CC(O)C#N` (stereo unspecified), with “inactive”; and `Oc1ccc(I)cc1`, with “inactive”.
Consider `C/C(=N\NC(=O)Nc1cc(F)cc(F)c1)c1ncccc1C(=O)O`, for which the call was inactive.
Then `CCCCOCC1CO1` (stereo unspecified), with “inactive”; and `CCOC(=O)c1ccccc1N`, with “inactive”; and `O=S(=O)(c1ccc(O)cc1)c1ccc(O)cc1`, with “inactive”.
Then `COC(N)=O`, with “inactive”.
Then `Nc1ccc(Sc2ccc(N)cc2)cc1`, with “inactive”.
On to `CO/N=C(/C(=O)OC)c1ccccc1COc1ccccc1C`, for which the compound was classed as inactive.
Turning to `CCCCC(CC)COP(=O)(Oc1ccccc1)Oc1ccccc1` (stereo unspecified), the result was inactive.
Then `CC(Cl)CN(C)C` (stereo unspecified), with “inactive”; and `c1ccc2c(c1)sc1ccccc12`, with “inactive”.
Take `CCOP(=S)(OCC)SCSc1ccc(Cl)cc1`: the result was inactive.
Then `CCOP(=S)(OCC)SCn1nnc2ccccc2c1=O`, with “inactive”; and `COP(=O)(CCC(=O)NCO)OC`, with “inactive”.
Then `O=C(CBr)OCc1ccccc1`, with “inactive”; and `N#Cc1cc([N+](=O)[O-])ccc1N`, with “inactive”; and `Cc1cc(C)c(C(=O)P(=O)(c2ccccc2)c2ccccc2)c(C)c1`, with “inactive”.
